Shown are actives, neighbours in structure and some others; about 1.1% of the full set was active somewhere.
gsp antag: antagonists of gsp mutant (McCune-Albright syndrome) | gsp-mutant cells, cAMP HTRF, 30 min | Potency, µM (highest dose often 76.9 µM), without a hit: top-dose activity change, negative = inhibition, usual class: inhibitors | hit rate 0.4% among 340,000; calls by dose curve; cell line not stated here;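 further: intracellular cAMP measured with PDE inhibitor Ro 20-1724 present during compound exposure; potency means the concentration at half of the fitted maximal effect; on the % scale 0 is the no-effect control and ±100 the full control effect; nearly all actives have a fitted effect of over 65% in size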
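Cells, 2000/well, grown 16–24 h in DMEM 10% FBS with 0.5 mg/ml G418, then compounds plus […] (300 uM addition stock), 30 min at 37C. cAMP read by HTRF (cAMP-d2 and anti-cAMP antibody-K in lysis buffer) after 30 min RT.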
Tb PFK inh-1: inhibitors of T. brucei phosphofructokinase | O15648 | T. brucei PFK, ADP-Glo luminescence | Potency, µM (top dose mostly 57.5 µM), inactives show at the top dose activity, negative = inhibition, hits mostly inhibitors | hit rate 0.17% among 330,000;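 further: potency means the concentration at half of the fitted maximal effect; 0% = uninhibited 1x PFK enzyme wells and -100% = no-enzyme wells; nearly all actives have a fitted effect of over 60% in size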
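ADP-Glo luminescence quantified ADP after 45 min at room temperature, with 1.25 nM T. brucei PFK, 0.1 mM ATP and 0.5 mM fructose-6-phosphate in pH 8.0 TEA buffer. qHTS titrations up to 57 µM; curves classified by quality.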
RXFP1 antag: RXFP1 (human) relaxin receptor antagonism. activity change, negative = inhibition, % at 57.5 µM. AID 1259400. HEK293-RXFP1, relaxin-stimulated cAMP HTRF, 30 min; hits give low values. hit rate 0.59% among 350,000. Q9HBX9;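 active means activity change of -60% or lower, but not beyond a set lower limit; inconclusive means change between -60% and -40%, or beyond the set limit; inactive means change above -40%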; further: on the % scale 0 is the no-effect control and ±100 the full control effect
RXFP1 agonist: agonists of human relaxin receptor RXFP1; Q9HBX9; HEK293T-RXFP1 cAMP TR-FRET, 30 min; response scale: percent of porcine relaxin response, buffer zero; Potency, µM (highest dose often 57.5 µM), for inactives: at the highest dose activation, actives largely listed as activators; hit rate 0.3% among 370,000; further: potency means the concentration at half of the fitted maximal effect; on the % scale 0 is the no-effect control and ±100 the full control effect; nearly all actives have a fitted effect of over 60% in size
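Agonist response is measured as cAMP accumulation in an RXFP1-transfected HEK293T line under PDE4 inhibition. Values are scaled between buffer-only and 29 nM porcine relaxin, and EC50s come from standard Hill equation fits.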
p53 reactivation: mutant p53 re-activation in reporter cells. H1299 p53-A138V BP100-luciferase reporter, luminescence, 24 h. Potency, µM (highest dose often 92.2 µM), without a hit: top-dose activity change, positive = activation, hits mostly activators. hit rate 0.063% among 320,000. AID 504706; further: potency means the concentration at half of the fitted maximal effect; % of control where 0% means no effect; nearly all actives have a fitted effect of over 45% in size
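H1299 (p53-null), stable ts p53-A138V + BP100-Luc; 1000 cells/well, Opti-MEM/10% FBS; cpd 4 pt, 1:5; 24 h, 37 deg C, 5% CO2; detection reagent 10 min RT; luminescence.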
gsp ag: agonists of gsp mutant (McCune-Albright syndrome); gsp mutant cells, cAMP HTRF, 30 min; Potency, µM (series often up to 76.9 µM), for the others: at the highest dose activation (cAMP increase), most hits filed as activators; hit rate 0.13% among 340,000; AID 624287; active means well fitted activation curve with a large enough effect; inconclusive means small, poorly fitted or top-dose-only effect, or another doubt; inactive means no such curve, though single readings can be large or run the other way; cell line not stated here;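 further: phosphodiesterase inhibitor Ro 20-1724 added with compounds to block cAMP breakdown; potency means the concentration at half of the fitted maximal effect; nearly all actives have a fitted effect of over 60% in size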
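Cells in DMEM/10% FBS with G418 were pretreated with compounds in DMSO plus […] (300 uM stock) for 30 min at 37C. cAMP was measured by HTRF (cAMP-d2 plus anti-cAMP antibody-K) after 30 min at room temperature.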
TbPFK ATP: orthogonal confirmation of T. brucei phosphofructokinase inhibitors. shares compounds with Tb PFK inh-1. Tb PFK enzyme, ATP depletion, Kinase-Glo Plus luminescence. Potency, µM (doses to about 57.5 µM), inactives show at the highest dose inhibition. hit rate 47% among 1,100. AID 504636; calls by dose curve; further: potency means the concentration at half of the fitted maximal effect; nearly all actives have a fitted effect of over 60% in size
Tb PFK inh-2: T. brucei PFK enzyme inhibition, hit validation; AID 504637; Potency, µM (titrated, usually from 57.5 µM), for the others: at the highest dose activity change, negative = inhibition, actives largely listed as inhibitors; hit rate 41% among 1,100; shares compounds with Tb PFK inh-1; purified T. brucei PFK, ADP-Glo luminescence, 45 min;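 further: potency means the concentration at half of the fitted maximal effect; plate controls were full PFK enzyme control for no effect and no enzyme control for full effect; nearly all actives have a fitted effect of over 60% in size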
* marks the source's active call; other numbers are inactive results; [ ] = remark or other dose. Unless noted, the call rests on the fitted dose curve; in most records, active means well fitted curve in the direction sought with a large enough effect; inconclusive means small, poorly fitted or top-dose-only effect, or another doubt; inactive means no such curve, though single readings can be large; an effect the other way counts as inactive or inconclusive.

Cn1c(O)c(/C=C/C=Nc2ccccc2)c(=O)n(C)c1=S was read as gsp antag -14%, Tb PFK inh-1 0%, RXFP1 antag -12, RXFP1 agonist -2%, p53 reactivation 2% and gsp ag -11%.
For COc1ccc(/C=C2/C(=O)NC(=O)N(c3ccc(C)c(C)c3)C2=O)cc1CN1C(=O)c2ccccc2C1=O the results were gsp antag 26%, Tb PFK inh-1 -17%, RXFP1 antag 8, RXFP1 agonist 12%, p53 reactivation -10% and gsp ag 23%[15.4 µM].
Cc1ccc(C(=O)Nc2ccccc2)cc1S(=O)(=O)N1CCCC1 was read as RXFP1 agonist 2%.
`O=C(OCC(=O)c1ccc([N+](=O)[O-])cc1)/C(=C/c1ccc(Cl)cc1)NC(=O)c1ccccc1` gave gsp antag -10%, Tb PFK inh-1 -4%, RXFP1 antag -31, RXFP1 agonist 1%, p53 reactivation 5% and gsp ag -56%.
For Cc1ccc(C(=O)CSc2nnc(CNc3ccc(F)cc3)o2)cc1 the results were gsp antag 3%, Tb PFK inh-1 17µM*, RXFP1 antag 7, RXFP1 agonist 0%, p53 reactivation 0%, gsp ag -13%, TbPFK ATP inconclusive and Tb PFK inh-2 24µM*.
`Cc1ccc2c(c1)c(=O)c1c3n2CCN(CC2CO2)C3CC1` (stereo not given) gave gsp antag -7%, Tb PFK inh-1 -5%, RXFP1 antag -12, RXFP1 agonist 4%, p53 reactivation 7% and gsp ag -13%.

Screening results as filed in PubChem BioAssay.
